The text below walks through data of PubChem BioAssay (EPA / NIEHS).

Several values for one entry are separate records, joined by “and”; a condition that tells them apart may be missing. Equal entries are not always repeated. Results filed as inconclusive are left out. Some compounds were tested as several samples or in several runs, with calls that do not always agree. Activity calls are given as the source filed them. How the source made its calls, unless noted: active means hit-call score of the fitted dose curve at least 0.9, where 1 is the maximum; inconclusive means response in the unintended direction; inactive means score below 0.9.

In assay [1] the target is human Peroxisome Proliferator-activated Receptor alpha (PPARa), PPARA (gene 5465) (UniProt Q07869). The assay is described as follows: ATG_PPARa_TRANS: Attagene TRANS-FACTORIAL HepG2 Assay for human Peroxisome Proliferator-activated Receptor alpha (PPARa) (AID 2283001).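 On AC50: potency for gain of reporter signal over DMSO so agonist or activator.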 A digest of the protocol: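 Exposure: 24 h, transiently transfected HepG2 cells. Endpoint: GAL4-UAS reporter mRNA, RT-PCR with capillary electrophoresis fluorescence. Baseline: DMSO; increases fitted.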

Assay [2] addresses human Peroxisome Proliferator-activated Receptor delta (PPARd), PPARD (gene 5467) (UniProt Q03181). The assay is described as follows: ATG_PPARd_TRANS: Attagene TRANS-FACTORIAL HepG2 Assay for human Peroxisome Proliferator-activated Receptor delta (PPARd) (AID 2283002). A digest of the protocol:
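Measured quantity: GAL4-UAS reporter transcript induction in HepG2 after 24 h chemical dosing, with NR-Gal4 chimeras supplied by transient transfection. Detection by RT-PCR and capillary electrophoresis; upward fit against DMSO.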

Read-out in assay [3]: Intercellular Adhesion Molecule 1 (ICAM1), ICAM1 (gene 3383)
As to the kind of experiment: BSK_3C_ICAM1: BioMAP Diversity Plus: 3C Assay for Intercellular Adhesion Molecule 1 (ICAM1) Biomarker Activity (AID 2283003; active means hit-call score of the fitted dose curve at least 0.9, where 1 is the maximum; inactive means score below 0.9). The note with it: primary human endothelial cells (HUVEC); actives raise or lower the signal. In outline:
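Using DMSO as baseline, bidirectional curve fitting was applied to ICAM-1 ELISA signals from HUVEC in the 3C system, measured 24 h after compound addition.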

The target in assay [4] is human Retinoic Acid Receptor beta (RARb), RARB (gene 5915) (UniProt P10826). As to the kind of experiment: ATG_RARb_TRANS: Attagene TRANS-FACTORIAL HepG2 Assay for human Retinoic Acid Receptor beta (AID 2283004). A digest of the protocol: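 HepG2 cells transiently transfected with multiplexed GAL4-UAS reporter units expressing chimeric NR–Gal4 fusions; 24 h compound exposure. Reporter mRNA quantified by RT-PCR, 6-FAM labelling, HpaI digestion and capillary electrophoresis; gain-of-signal fitted against DMSO baseline.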

Assay [5] concerns the target Retinoic acid receptor alpha (Homo sapiens) (UniProt P10276). As to the kind of experiment: ATG_RARa_TRANS: Attagene TRANS-FACTORIAL HepG2 Assay for human Retinoic Acid Receptor alpha (RARa) (AID 2283005).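 On AC50: potency for increased reporter signal meaning RARa activation over DMSO.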 A digest of the protocol: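 HepG2 cells transiently transfected with multiple reporter units expressing chimeric RARα-GAL4 fusion, with GAL4-UAS-driven reporters. After 24 h compound exposure, reporter mRNA induction quantified by RT-PCR and capillary electrophoresis with fluorescent labeling; gain-of-signal fitted relative to DMSO control.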

A short description of assay [6]: BSK_3C_Proliferation: Cell Proliferation Assessment in the BioMAP Diversity Plus: 3C Assay (AID 2283006; active means hit-call score of the fitted dose curve at least 0.9, where 1 is the maximum; inactive means score below 0.9;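 further: potency may reflect either rise or fall in cell number versus DMSO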). The note with it: primary human endothelial cells (HUVEC). In outline:
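Measured here: sulforhodamine B (0.1%) staining of TCA-fixed sub-confluent umbilical vein endothelial cultures 48 h post-dosing, absorbance 560 nm. DMSO served as negative control and baseline; both signal gain and loss were modelled.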

In assay [7] the target is Peroxisome proliferator-activated receptor gamma (Homo sapiens) (UniProt P37231). The assay is described as follows: ATG_PPARg_TRANS: Attagene TRANS-FACTORIAL HepG2 Assay for human Peroxisome Proliferator-activated Receptor-gamma (PPARg) (AID 2283007). A digest of the protocol:
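A TRANS-format multiplexed reporter assay measures activity of an exogenous chimeric NR-Gal4 protein in HepG2 cells. After 24 h of chemical exposure, reporter transcripts are amplified, fluorescently labelled and sized by capillary electrophoresis, with gain of signal scored against DMSO.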

In assay [8] the target is Nuclear receptor subfamily 1 group I member 2 (Homo sapiens) (UniProt O75469). The assay is described as follows: ATG_PXR_TRANS: Attagene TRANS-FACTORIAL HepG2 Assay for human Pregnane X Receptor (PXR) (AID 2283008). In outline: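 Transient HepG2 transfectants carrying multiplexed reporter transcription units; PXR activity read through a Gal4 chimera. 24 h exposure. RT-PCR/CE fluorescence; upward curve fit referenced to DMSO.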

In assay [9] the target is human Retinoic Acid Receptor gamma (RARg), RARG (gene 5916) (UniProt P13631). The assay is described as follows: ATG_RARg_TRANS: Attagene TRANS-FACTORIAL HepG2 Assay for human Retinoic Acid Receptor gamma (RARg) (AID 2283009).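 On AC50: AC50 is for reporter induction above DMSO meaning RARg activation.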 In outline: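 Gain-of-signal relative to DMSO is reported from fluorescent capillary electrophoresis of RT-PCR reporter products. These came from HepG2 cells expressing transfected RARg-GAL4 chimeras with UAS reporters, harvested 24 h after dosing.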

The target of assay [10] is human RAR-related Orphan Receptor gamma (RORg), RORC (gene 6097) (UniProt P51449). The assay is described as follows: ATG_RORg_TRANS: Attagene TRANS-FACTORIAL HepG2 Assay for human RAR-related Orphan Receptor gamma (RORg) (AID 2283011). A digest of the protocol: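 Readout: reporter transcript induction (RT-PCR, fluorescent primer extension, capillary electrophoresis) after 24 h compound exposure of transiently transfected HepG2 cells carrying a RORg-Gal4 chimera and GAL4-UAS reporters; DMSO served as baseline, with increasing signal fitted.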

Assay [11] deals with Retinoic acid receptor RXR-alpha (Homo sapiens) (UniProt P19793). The assay is described as follows: ATG_RXRa_TRANS: Attagene TRANS-FACTORIAL HepG2 Assay for human Retinoid X Receptor alpha (RXRa) (AID 2283012). In outline:
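Chimeric NR-GAL4 trans-activation in HepG2, 24 h treatment; reporter transcripts quantified by fluorescence on capillary electrophoresis, analysed for upward change from DMSO.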

Assay [12] addresses human Retinoid X Receptor beta (RXRb), RXRB (gene 6257) (UniProt P28702). The assay is described as follows: ATG_RXRb_TRANS: Attagene TRANS-FACTORIAL HepG2 Assay for human Retinoid X Receptor beta (RXRb) (AID 2283013). In outline:
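After a 24 h incubation with test chemical, transfected HepG2 cells carrying NR-Gal4 fusions and GAL4-UAS reporter transcription units yield RNA whose reporter cDNA is FAM-labelled, HpaI-cut and sized by capillary electrophoresis; increases over DMSO are scored.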

The target in assay [13] is human Thyroid Receptor alpha (THRa1), THRA (gene 7067) (UniProt P10827). The assay is described as follows: ATG_THRa1_TRANS: Attagene TRANS-FACTORIAL HepG2 Assay for human Thyroid Receptor alpha (THRa1) (AID 2283014). In outline:
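HepG2 cells transiently transfected with multiplexed GAL4-UAS reporter units for exogenous chimeric THRa1-Gal4; reporter mRNA measured 24 h after dosing by RT-PCR, 6-FAM labelling, HpaI digestion and capillary electrophoresis. Gain-of-signal fitted versus DMSO baseline.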

Read-out in assay [14]: E-selectin (Homo sapiens) (UniProt P16581)
The assay is described as follows: BSK_3C_Eselectin: BioMAP Diversity Plus: 3C Assay for Eselectin Biomarker Activity (AID 2283015; active means hit-call score of the fitted dose curve at least 0.9, where 1 is the maximum; inactive means score below 0.9). To be noted: primary human endothelial cells (HUVEC); actives raise or lower the signal. In outline: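 Primary human umbilical vein endothelial cells (3C system) were dosed with chemical and cell-surface E-selectin measured by ELISA 24 h later. Bidirectional curve fitting used DMSO as negative control and baseline.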

Read-out in assay [15]: Interleukin-1 alpha (IL1a), IL1A (gene 3552)
The assay is described as follows: BSK_BE3C_IL1a: BioMAP Diversity Plus: BE3C Assay for Interleukin-1 alpha (IL1a) Biomarker Activity (AID 2283016; active means hit-call score of the fitted dose curve at least 0.9, where 1 is the maximum; inactive means score below 0.9). To be noted: primary human bronchial epithelial cells; actives raise or lower the signal. In outline:
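Measured in human lung primary bronchial epithelial cells: IL-1a by ELISA at 24 h after dosing, with bidirectional fitting against DMSO.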

Read-out in assay [16]: Monocyte Chemoattractant Protein-1 (MCP1), CCL2 (gene 6347)
The assay is described as follows: BSK_3C_MCP1: BioMAP Diversity Plus: 3C Assay for Monocyte Chemoattractant Protein-1 (MCP1) Biomarker Activity (AID 2283017; active means hit-call score of the fitted dose curve at least 0.9, where 1 is the maximum; inactive means score below 0.9). To be noted: primary human endothelial cells (HUVEC); actives raise or lower the signal. In outline: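 Primary human umbilical vein endothelial cells (3C system) were exposed to test chemical for 24 h, after which MCP-1 was quantified by ELISA. Activity was fitted bidirectionally against DMSO as negative control and baseline.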

Read-out in assay [17]: Monocyte Chemoattractant Protein-1 (MCP1), CCL2 (gene 6347)
The assay is described as follows: BSK_4H_MCP1: BioMAP Diversity Plus: 4H Assay for Monocyte Chemoattractant Protein-1 (MCP1) Biomarker Activity (AID 2283018; active means hit-call score of the fitted dose curve at least 0.9, where 1 is the maximum; inactive means score below 0.9). To be noted: primary human endothelial cells (HUVEC); actives raise or lower the signal. In outline: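 Primary human umbilical vein endothelium is exposed to chemical for 24 h before MCP-1 is assayed by ELISA. Concentration-response fitted bidirectionally relative to DMSO.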

Read-out in assay [18]: Human Leukocyte Antigen - DR isotype (HLADR), HLA-DRA (gene 3122)
The assay is described as follows: BSK_3C_HLADR: BioMAP Diversity Plus: 3C Assay for Human Leukocyte Antigen - DR isotype (HLADR) Biomarker Activity (AID 2283019; active means hit-call score of the fitted dose curve at least 0.9, where 1 is the maximum; inactive means score below 0.9). To be noted: primary human endothelial cells (HUVEC); actives raise or lower the signal. A digest of the protocol:
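Primary human umbilical vein endothelial cells (3C system) were dosed with compound and cell-surface HLA-DR was quantified by ELISA at 24 h. Activity was fitted bidirectionally against DMSO as negative control and baseline.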

Read-out in assay [19]: Interleukin-8 (IL8), CXCL8 (gene 3576)
The assay is described as follows: BSK_3C_IL8: BioMAP Diversity Plus: 3C Assay for Interleukin-8 (IL8) Biomarker Activity (AID 2283020; active means hit-call score of the fitted dose curve at least 0.9, where 1 is the maximum; inactive means score below 0.9). The note with it: primary human endothelial cells (HUVEC); actives raise or lower the signal. In outline:
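Using DMSO-treated wells as the baseline, bidirectional curve fitting was applied to ELISA-measured IL-8 from human umbilical vein endothelial cultures sampled 24 h after compound addition.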

Read-out in assay [20]: Monokine induced gamma interferon (MIG), CXCL9 (gene 4283)
As to the kind of experiment: BSK_3C_MIG: BioMAP Diversity Plus: 3C Assay for Monokine induced gamma interferon (MIG) Biomarker Activity (AID 2283021; active means hit-call score of the fitted dose curve at least 0.9, where 1 is the maximum; inactive means score below 0.9;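 on AC50: MIG protein level measured by immunoassay in the treated endothelial cultures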). To be noted: primary human endothelial cells (HUVEC); actives raise or lower the signal. In outline:
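ELISA-measured MIG in dosed HUVEC 3C cultures at 24 h, analysed by bidirectional fitting with DMSO defining baseline activity.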

human Retinoic Acid Receptor gamma (RARg), RARG (gene 5916), sequence (P13631 whole entry, looked up, the tested form may be a part): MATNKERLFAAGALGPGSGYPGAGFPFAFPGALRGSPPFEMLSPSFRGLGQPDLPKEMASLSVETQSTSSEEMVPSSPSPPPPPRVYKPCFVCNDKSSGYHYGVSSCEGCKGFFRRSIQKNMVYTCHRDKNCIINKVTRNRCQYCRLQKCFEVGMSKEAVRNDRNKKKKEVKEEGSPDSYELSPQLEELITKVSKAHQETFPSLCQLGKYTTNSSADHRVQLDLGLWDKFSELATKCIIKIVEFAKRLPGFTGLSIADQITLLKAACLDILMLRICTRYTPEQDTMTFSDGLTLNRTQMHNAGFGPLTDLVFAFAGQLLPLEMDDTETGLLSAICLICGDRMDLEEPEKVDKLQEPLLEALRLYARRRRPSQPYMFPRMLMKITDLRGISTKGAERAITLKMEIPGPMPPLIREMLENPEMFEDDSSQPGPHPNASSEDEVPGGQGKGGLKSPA
human Peroxisome Proliferator-activated Receptor alpha (PPARa), PPARA (gene 5465), sequence (Q07869 whole entry, looked up, the tested form may be a part): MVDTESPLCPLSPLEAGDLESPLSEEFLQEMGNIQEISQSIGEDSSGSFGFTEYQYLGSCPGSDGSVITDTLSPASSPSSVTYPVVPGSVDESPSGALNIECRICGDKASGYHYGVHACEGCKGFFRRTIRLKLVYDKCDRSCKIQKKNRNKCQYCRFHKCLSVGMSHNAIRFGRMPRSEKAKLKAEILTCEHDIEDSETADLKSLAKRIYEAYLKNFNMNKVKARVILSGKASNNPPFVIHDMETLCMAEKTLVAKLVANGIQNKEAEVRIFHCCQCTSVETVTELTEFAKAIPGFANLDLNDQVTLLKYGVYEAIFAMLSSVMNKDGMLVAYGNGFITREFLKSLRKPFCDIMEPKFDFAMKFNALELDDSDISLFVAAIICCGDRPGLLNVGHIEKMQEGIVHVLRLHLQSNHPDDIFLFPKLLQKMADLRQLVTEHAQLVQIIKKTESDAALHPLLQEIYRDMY
human Thyroid Receptor alpha (THRa1), THRA (gene 7067), sequence (P10827 whole entry, looked up, the tested form may be a part): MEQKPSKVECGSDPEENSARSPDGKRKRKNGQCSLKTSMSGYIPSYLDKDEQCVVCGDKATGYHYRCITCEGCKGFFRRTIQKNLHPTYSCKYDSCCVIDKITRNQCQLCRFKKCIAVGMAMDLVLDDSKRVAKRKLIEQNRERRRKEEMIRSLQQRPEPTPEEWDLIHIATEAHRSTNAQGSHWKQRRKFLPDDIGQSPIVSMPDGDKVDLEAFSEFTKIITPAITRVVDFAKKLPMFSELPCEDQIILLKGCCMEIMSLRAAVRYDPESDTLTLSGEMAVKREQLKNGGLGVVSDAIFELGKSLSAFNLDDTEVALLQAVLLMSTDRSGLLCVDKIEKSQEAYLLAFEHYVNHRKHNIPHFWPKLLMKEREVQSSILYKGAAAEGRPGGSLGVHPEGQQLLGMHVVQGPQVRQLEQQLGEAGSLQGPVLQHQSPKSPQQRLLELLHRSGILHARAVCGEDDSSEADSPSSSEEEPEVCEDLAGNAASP
E-selectin (Homo sapiens), sequence (P16581 whole entry, looked up): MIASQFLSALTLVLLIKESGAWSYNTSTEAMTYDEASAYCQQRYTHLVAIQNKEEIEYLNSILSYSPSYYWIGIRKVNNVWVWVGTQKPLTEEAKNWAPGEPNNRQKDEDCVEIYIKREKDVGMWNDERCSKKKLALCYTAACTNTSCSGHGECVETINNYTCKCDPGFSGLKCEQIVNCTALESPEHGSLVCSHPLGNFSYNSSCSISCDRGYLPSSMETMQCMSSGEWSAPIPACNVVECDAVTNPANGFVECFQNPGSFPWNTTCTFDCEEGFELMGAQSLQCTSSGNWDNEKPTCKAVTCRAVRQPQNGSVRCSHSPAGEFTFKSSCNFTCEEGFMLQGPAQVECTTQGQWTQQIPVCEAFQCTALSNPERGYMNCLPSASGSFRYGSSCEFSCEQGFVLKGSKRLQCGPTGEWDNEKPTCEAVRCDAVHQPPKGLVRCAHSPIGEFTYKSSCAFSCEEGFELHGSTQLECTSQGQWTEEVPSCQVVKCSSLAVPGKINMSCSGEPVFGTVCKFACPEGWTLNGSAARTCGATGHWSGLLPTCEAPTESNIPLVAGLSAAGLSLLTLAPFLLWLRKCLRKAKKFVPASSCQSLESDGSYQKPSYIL
human Peroxisome Proliferator-activated Receptor delta (PPARd), PPARD (gene 5467), sequence (Q03181 whole entry, looked up, the tested form may be a part): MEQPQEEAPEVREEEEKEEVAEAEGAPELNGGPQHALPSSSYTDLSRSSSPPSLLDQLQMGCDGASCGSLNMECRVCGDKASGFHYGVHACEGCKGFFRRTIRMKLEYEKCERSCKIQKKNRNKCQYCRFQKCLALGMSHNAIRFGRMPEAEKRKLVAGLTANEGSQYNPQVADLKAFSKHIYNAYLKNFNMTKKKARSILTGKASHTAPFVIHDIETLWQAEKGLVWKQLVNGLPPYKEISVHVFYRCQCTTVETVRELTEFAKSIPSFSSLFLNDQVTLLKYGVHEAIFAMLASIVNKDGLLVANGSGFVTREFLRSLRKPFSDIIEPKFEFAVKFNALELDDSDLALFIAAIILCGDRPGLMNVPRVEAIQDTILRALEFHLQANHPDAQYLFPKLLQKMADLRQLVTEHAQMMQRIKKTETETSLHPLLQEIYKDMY
human Retinoic Acid Receptor beta (RARb), RARB (gene 5915), sequence (P10826 whole entry, looked up, the tested form may be a part): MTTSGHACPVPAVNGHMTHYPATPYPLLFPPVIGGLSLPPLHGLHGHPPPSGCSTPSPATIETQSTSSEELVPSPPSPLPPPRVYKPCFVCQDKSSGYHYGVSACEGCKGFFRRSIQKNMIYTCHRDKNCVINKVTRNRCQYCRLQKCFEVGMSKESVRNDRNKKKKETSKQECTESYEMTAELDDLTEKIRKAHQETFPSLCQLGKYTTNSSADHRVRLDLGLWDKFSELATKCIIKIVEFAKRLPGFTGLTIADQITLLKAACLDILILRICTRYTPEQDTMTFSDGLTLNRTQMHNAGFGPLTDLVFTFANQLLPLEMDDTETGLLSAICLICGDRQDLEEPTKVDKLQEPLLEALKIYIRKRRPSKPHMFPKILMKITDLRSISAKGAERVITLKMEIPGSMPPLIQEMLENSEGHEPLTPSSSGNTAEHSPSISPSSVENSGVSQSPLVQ
Peroxisome proliferator-activated receptor gamma (Homo sapiens), sequence (P37231 whole entry, looked up, the tested form may be a part): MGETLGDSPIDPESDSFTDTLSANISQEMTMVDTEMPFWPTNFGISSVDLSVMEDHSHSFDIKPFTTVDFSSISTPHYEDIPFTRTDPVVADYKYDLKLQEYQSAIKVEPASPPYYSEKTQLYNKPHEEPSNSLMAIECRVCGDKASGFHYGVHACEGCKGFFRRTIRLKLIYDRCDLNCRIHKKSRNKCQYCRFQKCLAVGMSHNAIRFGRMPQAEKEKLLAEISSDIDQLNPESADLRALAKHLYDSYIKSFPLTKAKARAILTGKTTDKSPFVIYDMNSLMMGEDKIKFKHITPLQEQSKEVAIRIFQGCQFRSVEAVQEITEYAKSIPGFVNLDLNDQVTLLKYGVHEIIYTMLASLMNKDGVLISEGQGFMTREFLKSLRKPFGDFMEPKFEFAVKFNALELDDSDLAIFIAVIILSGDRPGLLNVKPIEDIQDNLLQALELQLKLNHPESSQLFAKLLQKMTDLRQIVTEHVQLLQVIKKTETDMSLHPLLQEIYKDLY
Retinoic acid receptor alpha (Homo sapiens), sequence (P10276 whole entry, looked up, the tested form may be a part): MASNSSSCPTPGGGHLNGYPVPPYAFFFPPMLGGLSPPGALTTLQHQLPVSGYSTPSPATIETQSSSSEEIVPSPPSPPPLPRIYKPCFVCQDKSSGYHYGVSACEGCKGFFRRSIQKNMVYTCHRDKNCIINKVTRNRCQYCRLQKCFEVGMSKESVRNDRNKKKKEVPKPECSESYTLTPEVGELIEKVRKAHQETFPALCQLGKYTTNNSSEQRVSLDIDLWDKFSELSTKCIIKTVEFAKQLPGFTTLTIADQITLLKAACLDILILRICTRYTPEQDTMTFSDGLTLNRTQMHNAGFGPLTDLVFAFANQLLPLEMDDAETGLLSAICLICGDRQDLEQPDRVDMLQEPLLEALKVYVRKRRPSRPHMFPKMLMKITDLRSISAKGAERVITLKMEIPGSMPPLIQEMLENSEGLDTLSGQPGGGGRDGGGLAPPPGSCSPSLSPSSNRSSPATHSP
human Retinoid X Receptor beta (RXRb), RXRB (gene 6257), sequence (P28702 whole entry, looked up, the tested form may be a part): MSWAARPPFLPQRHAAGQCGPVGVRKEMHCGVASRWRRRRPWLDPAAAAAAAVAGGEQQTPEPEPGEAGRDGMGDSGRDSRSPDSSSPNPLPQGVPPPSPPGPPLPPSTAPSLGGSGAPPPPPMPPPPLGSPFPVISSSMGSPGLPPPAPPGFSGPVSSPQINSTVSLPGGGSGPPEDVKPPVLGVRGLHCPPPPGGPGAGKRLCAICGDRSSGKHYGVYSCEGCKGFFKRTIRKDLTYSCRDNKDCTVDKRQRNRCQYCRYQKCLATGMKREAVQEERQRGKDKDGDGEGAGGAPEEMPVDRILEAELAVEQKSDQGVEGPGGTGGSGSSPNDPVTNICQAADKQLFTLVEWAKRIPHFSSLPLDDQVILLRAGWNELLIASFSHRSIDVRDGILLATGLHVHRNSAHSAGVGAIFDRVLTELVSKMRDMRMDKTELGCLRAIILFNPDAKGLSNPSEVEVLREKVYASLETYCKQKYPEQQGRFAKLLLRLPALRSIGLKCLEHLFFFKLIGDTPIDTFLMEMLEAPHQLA
Retinoic acid receptor RXR-alpha (Homo sapiens), sequence (P19793 whole entry, looked up, the tested form may be a part): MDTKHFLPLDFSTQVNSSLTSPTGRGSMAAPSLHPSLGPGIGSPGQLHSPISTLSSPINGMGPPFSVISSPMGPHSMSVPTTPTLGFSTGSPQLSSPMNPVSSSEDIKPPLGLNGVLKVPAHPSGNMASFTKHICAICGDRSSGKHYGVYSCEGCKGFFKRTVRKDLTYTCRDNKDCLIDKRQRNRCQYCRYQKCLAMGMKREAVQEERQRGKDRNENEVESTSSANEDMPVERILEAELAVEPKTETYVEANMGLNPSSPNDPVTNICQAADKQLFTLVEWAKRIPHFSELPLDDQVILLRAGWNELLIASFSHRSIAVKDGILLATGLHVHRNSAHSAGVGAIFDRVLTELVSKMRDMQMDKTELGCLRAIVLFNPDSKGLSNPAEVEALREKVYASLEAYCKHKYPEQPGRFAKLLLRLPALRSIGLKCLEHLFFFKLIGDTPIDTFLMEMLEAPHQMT

For the compound `CCCCCCCCCCCCCC[N+](C)(C)C`, the call in assay [1], in [2], in assay [4], in [5], in [7] and in assay [8] was inactive. The outcome in [9], in [10], in [11], in assay [12] and in [13] was inactive. For the same compound, the AC50 (in general, the midpoint of the concentration-response curve, whichever way the signal moves) in [3] was 7.59 µM (active); in assay [5] it was 48.5 µM (active); in assay [6] it was 1.73 µM (active); in [7], 26.6 µM (active); in [9] it was 36.6 µM (active); in assay [13], 26.7 µM (active). For the same compound, the AC50 was 8.8 µM (active) in [14]; 3.83 µM (active) in [15]; 2.17 µM (active) in [16]; 1.69 µM (active) in assay [17]; 2.1 µM (active) in assay [18]; 6.77 µM (active) in assay [19]. Besides, the AC50 in [20] was 8.96 µM (active).

In the case of `CC1=C(/C=C/C(C)=C/C=C/C(C)=C/C(=O)O)C(C)(C)CCC1`, the AC50 is 100 µM (active) in [1]; 56 µM (active) in [2]; 32.8 µM (active) in assay [6]; 29.6 µM (active) and 10.1 µM (active) in [7]; 20 µM (active) in assay [14]; 19.6 µM (active) in assay [18]. The outcome in [1], in [2], in [3], in [4], in [9] and in assay [13] was inactive. Also, the result in assay [15], in assay [16], in assay [17], in assay [19] and in [20] was inactive.

As to `CCC(=C(c1ccc(O)cc1)c1ccc(OCCN(C)C)cc1)c1ccccc1`, the AC50 was 11.8 µM (active) in assay [1]; 12.6 µM (active) in assay [3]; 5.85 µM (active) in assay [6]; 10.9 µM (active) and 9.84 µM (active) and 11.1 µM (active) in assay [7]; 11.1 µM (active) in assay [14]; 9.53 µM (active) in assay [15]. The AC50 is 8.6 µM (active) in assay [16]; 12.5 µM (active) in assay [17]; 8.28 µM (active) in [18]; 9.28 µM (active) in assay [19]; 11.1 µM (active) in [20]. In addition, the result in [1], in assay [2], in [4], in [5], in assay [7] and in assay [9] was inactive. For the same compound, the result in assay [11], in assay [12] and in assay [13] was inactive.
